Assay outcomes: PubChem, several laboratories
Most compounds without a hit are left out; they make up all but 2.3% or so of the library.
Bcl-xL primary: Bcl-xL (human) inhibition; inhibition, % at 10.9 µM; 320,000 tested, 0.7% active; AID 2129; GST-Bcl-xL / FITC-Bim BH3 peptide fluorescence polarization;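 active = inhibition above the mean of all tested compounds plus 3 SD, cutoff set per campaign, cut at about 30% in these data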;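 also: 0% = DMSO wells and 100% = unlabeled Bim-BH3 peptide competitor; inhibitors lower millipolarization by displacing the labeled peptide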
Mcl1-Noxa inh: Mcl-1/Noxa interaction inhibition; TR-FRET Mcl-1/Noxa peptide binding, 2 h; inhibition, % at 21.7 µM; 220,000 tested, 1.5% active;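 active = compounds that cut the protein-peptide binding signal by more than 50% relative to plate controls in a single-dose test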;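 also: His-tagged Mcl-1 with rhodamine Noxa BH3 peptide and terbium anti-His antibody; 0% = Mcl-1 plus Noxa peptide wells and 100% = peptide-only wells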
GLD-1 RNA inh: GLD-1-TGE RNA interaction inhibition (C. elegans). Q17339. purified GLD-1 + fluorescein TGE RNA, fluorescence polarization. inhibition, % at 5.96 µM. 320,000 tested, 0.44% active;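 active = percent inhibition above a per-plate cutoff, the plate mean of test compounds plus 3 SD, cut at about 30% in these data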;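 also: 0% = DMSO wells with GLD-1 and probe and 100% = wells lacking GLD-1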
Target sequence (Q17339 whole entry, looked up): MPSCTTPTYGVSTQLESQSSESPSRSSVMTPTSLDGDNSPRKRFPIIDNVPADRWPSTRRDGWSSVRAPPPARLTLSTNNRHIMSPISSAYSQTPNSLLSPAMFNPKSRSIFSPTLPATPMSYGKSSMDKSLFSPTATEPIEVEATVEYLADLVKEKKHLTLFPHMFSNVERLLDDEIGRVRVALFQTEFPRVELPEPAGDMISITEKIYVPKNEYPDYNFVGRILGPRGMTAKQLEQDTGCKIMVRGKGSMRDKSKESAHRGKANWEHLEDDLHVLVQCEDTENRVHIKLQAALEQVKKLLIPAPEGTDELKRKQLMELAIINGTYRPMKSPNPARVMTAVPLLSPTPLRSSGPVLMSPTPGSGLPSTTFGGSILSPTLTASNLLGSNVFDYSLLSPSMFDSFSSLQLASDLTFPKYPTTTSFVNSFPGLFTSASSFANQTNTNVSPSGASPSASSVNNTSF
MCL1 BIM primary: inhibitors of human MCL1 binding to BIM-BH3 peptide | Q07820 | GST-MCL1 / FITC-Bim-BH3 fluorescence polarization | inhibition, % at 10.9 µM | 320,000 tested, 0.68% active;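 active = inhibition above the mean inhibition of all tested compounds plus 3 SD, set per campaign, cut at about 40% in these data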;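 also: 0% = DMSO wells and 100% = unlabeled Bim-BH3 peptide control; higher means more loss of mP so more displacement of Bim peptide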
Mcl-1 Bim block: human Bim-Mcl-1 interaction inhibition | Q07820 | Bead-based flow cytometry, Bim peptide-Mcl-1 binding | inhibition, % at 10 µM | 190,000 tested, 0.1% active | AID 1009; in the data active = inhibition above about 40%;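 also: 0% = no compound tracer wells and 100% = peptide blocker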
Mcl1-Bid inh: Mcl-1/Bid interaction inhibition; TR-FRET Mcl-1/Bid-Dy647 peptide binding, 1536-well; Q07820; AID 1021; 220,000 tested, 0.97% active; inhibition, % at 21.7 µM;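 active = compounds that cut the binding signal by more than half at the single screening dose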;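 also: His-tagged Mcl-1 with europium anti-His antibody binding Bid BH3 peptide; 0% = Mcl-1 plus peptide wells and 100% = peptide-only wells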
An asterisk follows results filed as active; x = not tested or not shown; + = active, no number.

SMILES	Bcl-xL primary	Mcl1-Noxa inh	GLD-1 RNA inh	MCL1 BIM primary	Mcl-1 Bim block	Mcl1-Bid inh
Clc1ccc2[nH]c(-c3ccccc3)cc2c1	+	25	4	2	-2	-11
O=C(NCc1ccc(Cl)cc1)C1CCN(S(=O)(=O)c2ccc(F)cc2)CC1	5	13	-1	4	-1	-19
Cc1ccc(S(=O)(=O)Nc2ccc(Br)cc2C(NCC(=O)O)c2ccccc2)cc1 (stereo not drawn)	1	-22	4	-1	-4	1
COc1cc(/C=C2\S/C(=N/S(=O)(=O)c3ccccc3)NC2=O)c([N+](=O)[O-])cc1OC	37*	57*	17	38	x	14
O=c1[nH][nH]c2c(N=Cc3ccccc3O)ccc(F)c12	x	95*	x	x	x	-157
CC(C)c1ccc(OCc2ccc(C(=O)O)o2)cc1	2	69*	4	-4	x	-3
CSc1nc(N(CCO)CCO)c2sc3nc(-c4ccco4)c4c(c3c2n1)CCC4	x	107*	x	x	9	80*
O=C(C(NS(=O)(=O)c1cccs1)c1ccccc1)N1CCN(c2ccccc2)CC1 (stereo not drawn)	31*	14	20	34	0	-34
Oc1cc2ccccc2cc1-c1n[nH]c(=S)o1	-17	50	10	1	10	57*
Cc1ccc2[nH]c(C)c(/C=N/Nc3nc4ccccc4s3)c2c1	-4	18	4	-3	0	-69
O=C(c1ccccc1)N1CCN(C(=O)c2ccc([N+](=O)[O-])cc2)CC1	-2	54*	-4	-12	-3	10
CC(=O)OCCCN1C(=O)c2cccc3cc(Br)cc(c23)C1=O	-2	x	8	7	x	x
COc1ccc(NC2CCCN(C(=O)c3ccccc3C(F)(F)F)C2)cc1 (stereo not drawn)	-3	x	7	1	x	x
Clc1ccc(Cl)c(OCCCCNCc2ccccc2)c1	4	28	5	7	-2	35
Cc1cccc(C)c1NS(=O)(=O)c1cc2c3c(c1)CC(=O)N3CCC2	5	x	4	-4	x	x
CN(CC(=O)Nc1sccc1C(N)=O)S(=O)(=O)c1ccc(Cl)cc1	x	x	-33	x	x	x
Cc1ccccc1-c1nnc(SCC(=O)Nc2cccnc2Cl)o1	x	x	1	x	x	x
C#CCOCCOCCOCCNc1nc(N2CCN(C(=O)C([C@@H](C)CC)n3cc(C(N)CC(C)C)nn3)CC2)nc(N2CCN(C(=O)[C@H](CCC(=O)O)n3cc(C(N)[C@H](C)CC)nn3)CC2)n1 (stereo partly drawn)	1	37	3	2	-2	7
CN(C)c1ccc(NC(=O)c2cn(-c3ccccc3)nc2-c2cccs2)cc1	6	77*	2	8	-4	28
CC(C)n1cnc2cc(NCc3ccco3)ccc21	11	52*	-2	7	0	-53
CC(C)C(=O)NC(=S)Nc1sc2c(c1C(N)=O)CCCC2	14	64*	7	22	0	-80
Cc1cc(O)cc2c1C(=O)/C(=C/c1ccco1)O2	63*	x	50*	48*	x	x
COc1cc2[nH]c3c(N4CCN(c5ccccn5)CC4)ncnc3c2cc1OC	-2	64*	8	-15	4	-16
CCc1ccc2nc(N3C(=O)C(O)=C(C(=O)c4ccco4)C3c3cccs3)sc2c1 (stereo not drawn)	2	53*	-1	7	1	19
Oc1ccc2cccnc2c1	40*	4	25	45*	-4	-2
SMILES	Bcl-xL primary	Mcl1-Noxa inh	GLD-1 RNA inh	MCL1 BIM primary	Mcl-1 Bim block	Mcl1-Bid inh
Cn1c(=O)c(C(=O)Nc2ccccc2S(N)(=O)=O)c(O)c2ccccc21	34*	-3	1	25	x	2
C/C(CC(=O)NC12CC3CC(CC(C3)C1)C2)=N\NC(=O)c1cnccn1	6	-13	-7	13	1	-13
O=C(COc1ccc2c(c1)oc(=O)c1ccccc12)NC(Cc1ccc(Cl)cc1)C(=O)O (stereo not drawn)	2	x	12	0	x	x
O=C(O)CC/C(=N/Nc1ncc(C(F)(F)F)cc1Cl)C(=O)O	3	5	2	2	0	-10
COc1ccc(NC(=O)CSCC(=O)N(C)Cc2ccc3c(c2)OCCO3)cc1	0	x	5	-2	x	x
S=c1[nH]nc(-c2cccc(Cl)c2)n1/N=C/c1ccc(-c2ccccc2Br)o1	-18	72*	-8	-7	x	46
CN(C(=O)c1ccc(C#N)cc1)c1nnc(-c2cnccn2)s1	-1	38	-7	1	x	86*
C=CCn1c(SCC(=O)c2ccc(O)c(O)c2)nnc1-c1cccc(Cl)c1	4	x	-7	18	x	x
Cc1c(CCC(=O)O)c(=O)n2c([nH]c3ccccc32)c1C#N	1	18	4	-5	0	-76
CCOc1ccc(NC(=O)c2cc3c(C)nc4ccccc4c3o2)cc1	1	42	1	5	1	52*
O=c1[nH]c(=S)[nH]c2sccc12	7	46	8	7	-2	-32
Clc1ccc(C2=NNC(=NCc3ccc4c(c3)OCO4)SC2)cc1	1	62*	-1	0	-4	10
COC(=O)COc1ccc2c(c1)O/C(=C\c1ccco1)C2=O	75*	x	-4	0	x	x
CC(CCc1ccccc1)NC(=O)c1ccc(-n2cncn2)c([N+](=O)[O-])c1 (stereo not drawn)	4	x	10	0	x	x
COc1ccc(N2CCN(C(CNC(=O)c3ccco3)c3cccnc3)CC2)cc1 (stereo not drawn)	7	11	-7	2	0	-18
N#Cc1nc(Cc2cccc3ccccc23)oc1N1CCC(C(N)=O)CC1	33*	9	0	5	-3	-19
CN(C)/C=C/C(=O)c1ccc(C(F)(F)F)cc1F	1	20	-2	1	100*	-23
COc1ccc(Nc2ncc(C(=O)O)c3ccccc23)cc1	2	19	1	4	0	-47
O=C(Nc1scc(-c2ccccc2)c1C(=O)O)c1ccco1	8	9	7	6	-1	-13
CC(=O)N1CCc2c(sc(NC(=O)CCS(=O)(=O)c3ccccc3)c2C(N)=O)C1	8	x	26	17	x	x
CC1(C)CC(=O)C=C(/C=C/c2ccccc2)C1	3	x	2	4	x	x
CCOC(=O)C1=C(C)N(c2ccc(C)cc2)C(=O)/C1=C\c1cccs1	6	52*	2	0	0	-45
O=C(CSc1nc2ccccc2n1CCc1ccccc1)c1ccc(O)c(O)c1	x	102*	x	x	-3	52*
O=C(COC(=O)Cn1cnc2ccccc21)Nc1ccc2c(c1)C(=O)c1ccccc1C2=O	16	84*	6	18	0	65*
Clc1ccc(C2Nc3cccc4cccc(c34)N2)cc1Cl	21	x	4	31	x	x
CNC(=O)NC1CCCc2ccccc21 (stereo not drawn)	1	92*	4	-4	-2	3
